Records with an inconclusive call do not appear. Values without a mark were called inactive. Calls of active or inactive are those of the source. Calls follow the shape of the dose curve; as a rule, active = well fitted cell-killing curve with a large enough effect; inconclusive = small, poorly fitted or top-dose-only effect; inactive = flat fitted curve, though single readings scatter.
Potency is read from the fitted curve at half-maximal effect.

This assay in a line: qHTS of pediatric cancer cell lines to identify multiple opportunities for drug repurposing: Primary screen for U-2 OS cells (AID 1347096). Also: nearly all actives have a fitted effect of over 50% in size. The note with it: U-2 OS viability, CellTiter-Glo luminescence, 48 h; series mostly up to 46 µM; activity change, negative = cytotoxic: at the top concentration. The source says: Drug repurposing or repositioning has been offered as a strategy for drug development in oncology programs. This approach has special potential for childhood cancers and other rare or orphan diseases, where the expected return on new drug development has been a disincentive to pharmaceuticals.
In this project we exploit the poly-pharmacology of drugs to discover new indications via phenotypic screening of a panel of 19 well-characterized cell lines derived from solid tumors seen in children and adolescents. The goal is to identify approved drugs with previously unrecognized anticancer properties that has the potential to reveal new mechanisms and biological processes involved in carcinogenesis or drug resistance. We employed a titration-based paradigm (quantitative high-throughput screening or qHTS), where all compounds were tested at multiple concentrations for their effect on cell viability. Concentration-response curves (CRCs) were derived directly from the primary screen, and both potency and efficacy values were used to identify compounds with robust bioactivity profiles. We screened the NIH Chemical Genomics Center (NCGC) Pharmaceutical Collection (NPC) and Mechanism Interrogation Plate (MIPE) small molecule collections of approved and investigational compounds against these cell lines; and measured metabolically active cells after 48 hours of compound treatment as a proxy for cell viability.
Assay Submitter: Nathalia J. Martinez, National Center for Advancing Translational Sciences, National Institutes of Health, Rockville, MD, USA; email: natalia.martinez@nih.gov
[1] Shen, M et al. Quantitative high-throughput phenotypic screening of pediatric cancer cell lines identifies multiple opportunities for drug repurposing. Oncotarget 2017 Dec 19;9(4):4758-4772. PMID 29435139.
The cells were obtained from University of North Carolina (UNC), Pediatric Preclinical Testing Program (PPT), and Coriell Institute (CI).
qHTS cell viability assay:
Cells were assayed in growth media at a density of 500-1,000 cells/well. Five microliters of cells were dispensed into 1,536-well, white, solid-bottom, TC-treated plates (Greiner Bio One) using a multidrop dispenser and incubated at 37 degrees C, 5% CO2, under a humidified atmosphere for 5 hours. Twenty-three nanoliters of compounds and controls (neutral control DMSO or positive control bortezomib at final concentration of 2.3 µM) were subsequently transferred by Kalypsys pintool. For primary screens, the MIPE collection was tested at 11-point dilutions (final concentrations range from 0.78 nM to 46 µM) and the NPC collection at 8-point dilutions (final concentrations range from 0.59 nM to 46 µM). Compounds tested in follow-up screens were assayed at 11-point dilutions. Cells were incubated for 48 hours, followed by addition of 3 µL of CellTiter-Glo (Promega). After a 15 min incubation at room temperature, samples were analyzed for luminescence intensity using a ViewLux High-throughput CCD imager equipped with clear filters.
For the compound `COc1cccc(-c2ccc(NC(=O)C3=C(C(=O)O)CCC3)c(F)c2)c1`, the “activity change, negative = cytotoxic” value was 1.52%.
Consider `COc1ccc(-c2cc3c(C)nc(N)nc3n(C3CCC(OCCO)CC3)c2=O)cn1` (stereo not given), for which the Potency is 0.469 µM (active).
With `CC(=O)OCCN1C(=O)c2c(C)nc3ccc(S(=O)(=O)N4CCOCC4)cc3c2C1=O`, the “activity change, negative = cytotoxic” value was 8.59%.
Consider `Cc1cc(Nc2nc(N[C@@H](C)c3ccc(F)cc3)c(C#N)cc2F)n[nH]1`, for which the “activity change, negative = cytotoxic” value is 12.5%.
Still for that read-out and setting: for `Nc1nccc(Oc2ccc(NC(=O)c3c[nH]cc(-c4ccc(F)cc4)c3=O)cc2F)c1Cl` the value was 10.3%; for `CCC[C@H](NC(=O)C(C#N)=Cc1cccc(Br)n1)c1ccccc1`, 11.1%; for `Cc1cc(CN2CCN(c3c(Br)cnc4nc(-c5ccc(N6CCN(C)CC6)cc5)[nH]c34)CC2)no1`, 15%.
Take `Cc1[nH]c2ccccc2c1CCNCc1ccc(C=CC(=O)NO)cc1`: the Potency was 0.469 µM (active).
As for `Cc1cc(Nc2cc(N3CCN(C)CC3)nc(Sc3ccc(NC(=O)C4CC4)cc3)n2)n[nH]1`, the “activity change, negative = cytotoxic” value is 15.8%.
On the same count and under the same terms, for `Cc1ccc(CN2CCNCC2)cc1NC(=O)CNc1ccc(F)c(F)c1` the value was 8.76%; for `CCOc1cc2ncc(C#N)c(Nc3ccc(F)c(Cl)c3)c2cc1NC(=O)C=CCN(C)C`, 10.1%.
Take `CC(C)(C)OC(=O)Nc1ccc(-c2cc(C(=O)NCCCCCCC(=O)NO)no2)cc1`: the Potency was 4.69 µM (active).
As for `CC(C)(C)c1cc(C(C)(C)C)c(NC(=O)c2c[nH]c3ccccc3c2=O)cc1O`, the “activity change, negative = cytotoxic” value was 2.54%.
Regarding `CCc1cc2c(cc1N1CCC(N3CCOCC3)CC1)C(C)(C)c1[nH]c3cc(C#N)ccc3c1C2=O`, the “activity change, negative = cytotoxic” value was -6.14%.
For the compound `CC1(C)CCC(c2ccc(Cl)cc2)=C(CN2CCN(c3ccc(C(=O)NS(=O)(=O)c4ccc(N[C@H](CCN5CCOCC5)CSc5ccccc5)c(S(=O)(=O)C(F)(F)F)c4)cc3)CC2)C1`, the Potency is 7.43 µM (active).
Same read-out and setting: for `CN(C)Cc1c(C(=O)NCCOc2ccc(C(=O)NO)cc2)oc2ccccc12` the value was 2.96 µM (active); for `Cn1cc(-c2[nH]c3cc(NC(=O)[C@H](N)C4CCCCC4)cc4c3c2C=NNC4=O)cn1`, 11.8 µM (active).
With `N#Cc1c(O)c2c(-c3ccc(-c4ccccc4O)cc3)csc2[nH]c1=O`, the “activity change, negative = cytotoxic” value was 10.7%.
Consider `CN(c1ncccc1CNc1nc(Nc2ccc3c(c2)CC(=O)N3)ncc1C(F)(F)F)S(C)(=O)=O`, for which the “activity change, negative = cytotoxic” value was -8.15%.
As for `CC(C)(O)CCc1ccc(OCc2cc(-c3cccc(OC(F)F)c3)c3ncccc3c2)cc1`, the “activity change, negative = cytotoxic” value is 3.29%.
Still for that read-out and setting: for `O=C1CCC[C@@H]2[C@H]3CCC[N+]4([O-])CCC[C@@H](CN12)[C@@H]34` (stereo not given in full) the value was 4.05%.
For `CCN(CC)CCNC(=O)c1ccc2nc(-c3ccccc3)c(-c3ccc(CN4CCC(n5c(=O)[nH]c6ccccc65)CC4)cc3)nc2c1`, the Potency is 3.72 µM (active).
For the compound `NC(=O)c1cccc2cn(-c3ccc([C@@H]4CCCNC4)cc3)nc12`, the “activity change, negative = cytotoxic” value was 20.6%.
On the same count and under the same terms, as for `CCC(=C(c1ccccc1)c1ccc(OCCN(C)C)cc1)c1ccccc1`, the figure is -20.4%.
For `COCCOc1ccc2c(c1)ncn2-c1ccc2cccc(N3CCC(N)CC3)c2n1`, the Potency is 18.7 µM (active).
As to `N#CCNC(=O)c1ccc(-c2ccnc(Nc3ccc(N4CCOCC4)cc3)n2)cc1`, the “activity change, negative = cytotoxic” value is -0.194%.
On the same count and under the same terms, for `CNC(=O)c1ccc(-c2cnc3ncc(Cc4ccc5ncccc5c4)n3n2)cc1F` the value was -0.0267%.
For `NC(=O)c1c(OCc2c(F)cc(Br)cc2F)nsc1NC(=O)NCCCCN1CCCC1`, the “activity change, negative = cytotoxic” value is 9.73%.
Turning to `O=c1[nH]nc(Sc2ncc([N+](=O)[O-])s2)n1-c1ccc2c(c1)OCCO2`, the Potency was 11.8 µM (active).
On the same count and under the same terms, as for `O=C(C=Cc1cccnc1)NCCCCC1CCN(C(=O)c2ccccc2)CC1`, the figure is 0.118 µM (active).
Consider `Clc1cccc(-n2nnnc2NCc2ccccc2Oc2ccccn2)c1Cl`, for which the “activity change, negative = cytotoxic” value is -3.44%.
For `COc1cccc2nc(-c3cccs3)nc(NN3C(=O)C=C(C)C3=O)c12`, the Potency was 1.87 µM (active).
Regarding `CN1c2cc(O)c(N=NC(N)=O)cc2CC1S(=O)(=O)O` (stereo not given), the “activity change, negative = cytotoxic” value is 1.7%.
For `COc1cc2c(Oc3ccc(-c4cnc(Nc5ccc(F)cc5)n(C)c4=O)cc3F)ccnc2cc1OCCCN1CCOCC1`, the Potency is 14.8 µM (active).
Turning to `Nc1nc(-c2nn(Cc3ccccc3F)c3ncccc23)nc(N)c1N1CCOCC1`, the “activity change, negative = cytotoxic” value is -1.85%.
Take `Cn1cncc1[C@@](N)(c1ccc(Cl)cc1)c1ccc2c(c1)c(-c1cccc(Cl)c1)cc(=O)n2C`: the Potency was 18.7 µM (active).
In the case of `Nc1nc(Nc2ccc(S(N)(=O)=O)cc2)nn1C(=O)c1c(F)cccc1F`, the “activity change, negative = cytotoxic” value was 17.8%.
Same read-out and setting: as for `CC1=C(CO)C(=O)O[C@@H]([C@@H](C)[C@H]2CC[C@H]3[C@@H]4C[C@H]5O[C@]56[C@@H](O)C=CC(=O)[C@]6(C)[C@@H]4CC[C@]23C)C1`, the figure is 16.6%; as for `c1cc(-c2cnn3cc(-c4ccc(OCCN5CCCCC5)cc4)cnc23)ccn1`, -2.57%.
Turning to `Cc1ccc(C(N)=O)cc1Nc1nccc(-c2cn(C(C)C)c3cnccc23)n1`, the “activity change, negative = cytotoxic” value is -24.4%.

Values taken from PubChem BioAssay (NCATS).
